Measured values taken from PMC7862700, “An all-to-all approach to the identification of sequence-specific readers for epigenetic DNA modifications on cytosine”.

Legend:
Experiment in all cases: DAPPL (digital affinity profiling via proximity ligation, sequencing); 10 mM Tris-HCl pH 7.5, 50 mM NaCl, 1 mM DTT, 4% glycerol, room temperature, 30 min; GST-TFs on glutathione beads, 16-mer random dsDNA library, 0.1% formaldehyde crosslink after washing; high values mean tight binding
Conditions in all cases: protein: recombinant; tags: N-terminal GST; dsDNA, one strand shown
FLI1 = target: T1, FLI1 (Homo sapiens, UniProt Q01543 1-452)
T1 sequence: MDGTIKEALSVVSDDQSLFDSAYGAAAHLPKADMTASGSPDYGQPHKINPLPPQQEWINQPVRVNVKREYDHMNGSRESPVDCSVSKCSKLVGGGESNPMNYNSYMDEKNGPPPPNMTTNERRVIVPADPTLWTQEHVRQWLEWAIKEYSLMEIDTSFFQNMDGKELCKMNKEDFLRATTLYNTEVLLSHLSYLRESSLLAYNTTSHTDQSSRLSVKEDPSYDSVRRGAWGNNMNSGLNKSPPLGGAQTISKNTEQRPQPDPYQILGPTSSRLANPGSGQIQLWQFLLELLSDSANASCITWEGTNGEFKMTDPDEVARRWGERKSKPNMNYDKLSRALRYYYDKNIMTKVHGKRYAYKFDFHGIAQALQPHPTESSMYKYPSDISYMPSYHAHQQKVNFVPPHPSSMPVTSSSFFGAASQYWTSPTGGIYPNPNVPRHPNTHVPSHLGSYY
Procedure, shortened: (§1)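 Human transcription factors carrying a GST fusion were produced in yeast, bound to glutathione beads, tagged with DNA barcodes and pooled together with a tag-only sample. Each pool was held with 200 nmole of a random double-stranded 16-mer DNA library in Tris/NaCl/DTT/glycerol buffer for 30 min at room temperature, then washed, crosslinked in 0.1% formaldehyde, proximity-ligated with BsaI/T4 ligase (1 h, 37 °C), PCR-amplified and sequenced on an Illumina NextSeq500. Binding signal is the read frequency of each hexamer for a given factor divided by its frequency in the tag-only sample.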

ELK1 = target: T2, ELK1 (Homo sapiens, UniProt P19419 1-428)
T2 sequence: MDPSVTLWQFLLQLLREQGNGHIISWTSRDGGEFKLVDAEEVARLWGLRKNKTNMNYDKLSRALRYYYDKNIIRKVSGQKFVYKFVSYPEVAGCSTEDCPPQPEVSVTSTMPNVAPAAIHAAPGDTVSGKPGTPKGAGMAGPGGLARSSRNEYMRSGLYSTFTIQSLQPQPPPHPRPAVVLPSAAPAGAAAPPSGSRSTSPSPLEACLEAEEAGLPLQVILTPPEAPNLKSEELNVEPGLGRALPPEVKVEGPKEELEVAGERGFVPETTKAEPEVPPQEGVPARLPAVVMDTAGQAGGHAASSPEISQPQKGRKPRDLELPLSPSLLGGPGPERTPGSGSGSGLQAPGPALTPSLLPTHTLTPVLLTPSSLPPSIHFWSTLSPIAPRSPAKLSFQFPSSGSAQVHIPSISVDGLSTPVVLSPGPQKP
Procedure, shortened: as §1

GABPA = target: T3, GABPA (Homo sapiens, UniProt Q06546 1-454)
T3 sequence: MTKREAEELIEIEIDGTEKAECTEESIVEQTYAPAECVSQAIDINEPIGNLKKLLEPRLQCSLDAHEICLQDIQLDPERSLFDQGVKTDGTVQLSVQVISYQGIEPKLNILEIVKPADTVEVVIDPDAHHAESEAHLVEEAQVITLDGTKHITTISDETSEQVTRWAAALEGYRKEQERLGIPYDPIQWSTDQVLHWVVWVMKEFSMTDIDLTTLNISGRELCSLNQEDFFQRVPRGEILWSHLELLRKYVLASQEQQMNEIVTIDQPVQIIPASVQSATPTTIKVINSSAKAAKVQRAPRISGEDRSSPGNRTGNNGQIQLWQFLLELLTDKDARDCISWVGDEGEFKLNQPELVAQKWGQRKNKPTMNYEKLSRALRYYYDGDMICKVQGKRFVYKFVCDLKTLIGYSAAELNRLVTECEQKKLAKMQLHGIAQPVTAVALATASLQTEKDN
Procedure, shortened: as §1

ERG = target: T4, ERG (Homo sapiens, UniProt P11308 1-479)
T4 sequence: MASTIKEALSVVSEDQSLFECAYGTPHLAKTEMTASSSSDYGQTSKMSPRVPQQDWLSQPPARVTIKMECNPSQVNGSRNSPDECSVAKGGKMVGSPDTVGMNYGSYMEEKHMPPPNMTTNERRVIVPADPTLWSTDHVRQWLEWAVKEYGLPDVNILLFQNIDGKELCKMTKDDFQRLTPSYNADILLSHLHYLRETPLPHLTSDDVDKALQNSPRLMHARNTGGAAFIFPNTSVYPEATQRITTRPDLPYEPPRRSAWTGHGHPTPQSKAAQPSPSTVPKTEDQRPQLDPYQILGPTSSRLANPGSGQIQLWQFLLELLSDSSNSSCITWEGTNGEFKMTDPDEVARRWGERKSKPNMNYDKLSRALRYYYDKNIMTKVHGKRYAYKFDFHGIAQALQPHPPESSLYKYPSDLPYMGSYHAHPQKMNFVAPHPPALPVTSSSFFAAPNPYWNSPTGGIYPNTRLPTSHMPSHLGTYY
Procedure, shortened: as §1

ELF1 = ELF1 (Homo sapiens, UniProt P32519 1-619)
Procedure, shortened: as §1

EHF = target: T5, EHF (Homo sapiens, UniProt Q9NZC4 1-300)
T5 sequence: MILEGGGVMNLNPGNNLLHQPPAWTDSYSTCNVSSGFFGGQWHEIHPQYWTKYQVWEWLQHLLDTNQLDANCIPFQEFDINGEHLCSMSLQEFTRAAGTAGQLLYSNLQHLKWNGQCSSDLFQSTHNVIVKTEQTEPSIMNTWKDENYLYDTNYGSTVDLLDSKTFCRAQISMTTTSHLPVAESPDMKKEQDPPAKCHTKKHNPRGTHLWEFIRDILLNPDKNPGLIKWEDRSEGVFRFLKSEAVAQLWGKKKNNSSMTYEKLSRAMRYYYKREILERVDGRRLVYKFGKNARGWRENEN
Procedure, shortened: as §1

SPI1 = SPI1 (Homo sapiens, UniProt P17947 1-270)
Procedure, shortened: as §1

SPIB = SPIB (Homo sapiens, UniProt Q01892 1-262)
Procedure, shortened: as §1

ELK3 = target: T6, ELK3 (Homo sapiens, UniProt P41970 1-407)
T6 sequence: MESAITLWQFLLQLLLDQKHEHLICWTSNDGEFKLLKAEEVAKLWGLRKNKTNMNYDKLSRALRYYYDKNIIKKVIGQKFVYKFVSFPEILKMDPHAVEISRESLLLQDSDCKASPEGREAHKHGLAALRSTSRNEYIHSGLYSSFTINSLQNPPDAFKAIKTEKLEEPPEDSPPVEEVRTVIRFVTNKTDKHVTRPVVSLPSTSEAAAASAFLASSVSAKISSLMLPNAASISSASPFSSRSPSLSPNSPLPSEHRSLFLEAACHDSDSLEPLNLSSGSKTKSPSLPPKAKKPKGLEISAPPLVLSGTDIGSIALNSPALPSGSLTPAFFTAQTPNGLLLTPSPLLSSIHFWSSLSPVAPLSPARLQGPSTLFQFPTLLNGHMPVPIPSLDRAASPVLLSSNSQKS
Procedure, shortened: as §1

FEV = target: T7, FEV (Homo sapiens, UniProt Q99581 1-238)
T7 sequence: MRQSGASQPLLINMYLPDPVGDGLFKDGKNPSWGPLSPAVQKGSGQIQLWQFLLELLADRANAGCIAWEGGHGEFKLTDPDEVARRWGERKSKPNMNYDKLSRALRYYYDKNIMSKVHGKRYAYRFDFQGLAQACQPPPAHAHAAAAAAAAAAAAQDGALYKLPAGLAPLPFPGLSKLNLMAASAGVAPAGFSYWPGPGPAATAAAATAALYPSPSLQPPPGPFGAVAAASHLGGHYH
Procedure, shortened: as §1

ETV5 = ETV5 (Homo sapiens, UniProt P41161 1-510)
Procedure, shortened: as §1

SPIC = target: T8, SPIC (Homo sapiens, UniProt Q8N5J4 1-248)
T8 sequence: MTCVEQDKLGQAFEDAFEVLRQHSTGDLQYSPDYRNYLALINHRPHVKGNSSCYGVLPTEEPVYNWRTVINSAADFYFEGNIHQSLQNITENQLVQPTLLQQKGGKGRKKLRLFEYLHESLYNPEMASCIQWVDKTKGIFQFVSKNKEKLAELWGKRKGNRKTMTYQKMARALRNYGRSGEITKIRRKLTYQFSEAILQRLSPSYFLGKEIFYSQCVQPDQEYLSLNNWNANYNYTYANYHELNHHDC
Procedure, shortened: as §1

ELF4 = ELF4 (Homo sapiens, UniProt Q99607 1-663)
Procedure, shortened: as §1

ETV1 = ETV1 (Homo sapiens, UniProt P50549 1-477)
Procedure, shortened: as §1

ERF = target: T9, ERF (Homo sapiens, UniProt P50548 1-548)
T9 sequence: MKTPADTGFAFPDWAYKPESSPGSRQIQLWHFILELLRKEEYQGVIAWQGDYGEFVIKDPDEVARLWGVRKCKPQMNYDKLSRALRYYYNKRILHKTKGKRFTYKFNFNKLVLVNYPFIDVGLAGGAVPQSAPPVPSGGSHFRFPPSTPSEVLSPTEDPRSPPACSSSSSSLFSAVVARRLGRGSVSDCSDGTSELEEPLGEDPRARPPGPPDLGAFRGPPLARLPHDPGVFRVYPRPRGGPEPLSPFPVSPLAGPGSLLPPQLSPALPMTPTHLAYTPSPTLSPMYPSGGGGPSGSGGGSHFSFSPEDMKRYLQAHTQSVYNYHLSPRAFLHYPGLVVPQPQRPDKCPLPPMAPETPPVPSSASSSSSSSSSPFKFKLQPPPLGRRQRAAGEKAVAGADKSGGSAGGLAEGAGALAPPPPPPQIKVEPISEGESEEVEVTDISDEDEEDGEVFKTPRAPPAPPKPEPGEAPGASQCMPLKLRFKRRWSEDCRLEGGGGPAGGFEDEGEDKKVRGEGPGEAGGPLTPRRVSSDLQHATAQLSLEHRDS
Procedure, shortened: as §1

ETV3L = target: T10, ETV3L (Homo sapiens, UniProt Q6ZN32 1-361)
T10 sequence: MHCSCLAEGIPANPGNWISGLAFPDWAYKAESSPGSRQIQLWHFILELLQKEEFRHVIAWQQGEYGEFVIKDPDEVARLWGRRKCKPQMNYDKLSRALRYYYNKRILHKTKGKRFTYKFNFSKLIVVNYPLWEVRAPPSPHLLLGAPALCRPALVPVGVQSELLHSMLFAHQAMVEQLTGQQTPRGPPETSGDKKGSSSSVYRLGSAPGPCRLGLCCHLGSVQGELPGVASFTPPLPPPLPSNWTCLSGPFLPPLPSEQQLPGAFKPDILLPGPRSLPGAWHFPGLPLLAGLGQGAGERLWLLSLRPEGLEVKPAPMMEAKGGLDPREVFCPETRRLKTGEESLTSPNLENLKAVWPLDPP
Procedure, shortened: as §1

ETS2 = target: T11, ETS2 (Homo sapiens, UniProt P15036 1-469)
T11 sequence: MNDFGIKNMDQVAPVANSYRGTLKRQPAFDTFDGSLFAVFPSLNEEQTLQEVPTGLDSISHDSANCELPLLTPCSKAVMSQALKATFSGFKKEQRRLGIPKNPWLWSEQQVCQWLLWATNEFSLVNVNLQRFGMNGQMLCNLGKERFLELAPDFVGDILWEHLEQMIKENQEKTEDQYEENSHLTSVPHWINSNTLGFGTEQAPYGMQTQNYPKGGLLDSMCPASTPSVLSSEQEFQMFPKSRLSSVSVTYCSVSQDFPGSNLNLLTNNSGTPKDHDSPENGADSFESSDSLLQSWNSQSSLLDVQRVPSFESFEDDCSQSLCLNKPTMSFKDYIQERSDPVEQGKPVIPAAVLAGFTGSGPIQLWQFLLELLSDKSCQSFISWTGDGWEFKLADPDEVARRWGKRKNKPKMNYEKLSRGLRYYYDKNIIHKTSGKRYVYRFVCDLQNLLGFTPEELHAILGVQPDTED
Procedure, shortened: as §1

SPDEF = target: T12, SPDEF (Homo sapiens, UniProt O95238 1-335)
T12 sequence: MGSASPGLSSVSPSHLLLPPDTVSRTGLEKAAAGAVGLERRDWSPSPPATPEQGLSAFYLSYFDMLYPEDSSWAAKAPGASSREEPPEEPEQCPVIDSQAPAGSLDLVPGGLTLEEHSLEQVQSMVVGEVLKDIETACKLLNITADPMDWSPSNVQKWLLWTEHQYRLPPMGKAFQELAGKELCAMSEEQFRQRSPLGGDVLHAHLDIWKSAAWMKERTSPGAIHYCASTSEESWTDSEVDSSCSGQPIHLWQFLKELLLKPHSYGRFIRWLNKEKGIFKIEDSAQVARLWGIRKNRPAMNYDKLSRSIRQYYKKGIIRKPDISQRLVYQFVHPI
Procedure, shortened: as §1

ETV3 = target: T13, ETV3 (Homo sapiens, UniProt P41162-2 1-143)
T13 sequence: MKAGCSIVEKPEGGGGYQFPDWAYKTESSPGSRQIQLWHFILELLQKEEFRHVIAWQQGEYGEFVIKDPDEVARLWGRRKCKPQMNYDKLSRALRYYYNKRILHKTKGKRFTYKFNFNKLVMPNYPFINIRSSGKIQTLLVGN
Procedure, shortened: as §1

ETV6 = ETV6 (Homo sapiens, UniProt P41212 1-452)
Procedure, shortened: as §1

Chain of ETV5 (P41161 whole entry): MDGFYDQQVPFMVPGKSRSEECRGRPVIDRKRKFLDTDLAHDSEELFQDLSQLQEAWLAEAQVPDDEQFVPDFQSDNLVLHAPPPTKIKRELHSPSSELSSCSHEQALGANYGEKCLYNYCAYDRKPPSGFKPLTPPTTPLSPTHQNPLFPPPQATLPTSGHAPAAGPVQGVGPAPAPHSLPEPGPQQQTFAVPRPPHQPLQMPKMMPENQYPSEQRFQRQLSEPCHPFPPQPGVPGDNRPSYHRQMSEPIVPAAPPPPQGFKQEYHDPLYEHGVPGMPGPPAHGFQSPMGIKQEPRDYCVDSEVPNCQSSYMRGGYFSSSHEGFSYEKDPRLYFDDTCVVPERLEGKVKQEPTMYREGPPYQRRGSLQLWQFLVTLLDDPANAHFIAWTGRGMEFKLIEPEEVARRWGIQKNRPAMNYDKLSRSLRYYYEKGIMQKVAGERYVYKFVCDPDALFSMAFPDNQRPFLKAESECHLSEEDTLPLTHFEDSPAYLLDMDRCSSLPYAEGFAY
Chain of ETV1 (P50549 whole entry): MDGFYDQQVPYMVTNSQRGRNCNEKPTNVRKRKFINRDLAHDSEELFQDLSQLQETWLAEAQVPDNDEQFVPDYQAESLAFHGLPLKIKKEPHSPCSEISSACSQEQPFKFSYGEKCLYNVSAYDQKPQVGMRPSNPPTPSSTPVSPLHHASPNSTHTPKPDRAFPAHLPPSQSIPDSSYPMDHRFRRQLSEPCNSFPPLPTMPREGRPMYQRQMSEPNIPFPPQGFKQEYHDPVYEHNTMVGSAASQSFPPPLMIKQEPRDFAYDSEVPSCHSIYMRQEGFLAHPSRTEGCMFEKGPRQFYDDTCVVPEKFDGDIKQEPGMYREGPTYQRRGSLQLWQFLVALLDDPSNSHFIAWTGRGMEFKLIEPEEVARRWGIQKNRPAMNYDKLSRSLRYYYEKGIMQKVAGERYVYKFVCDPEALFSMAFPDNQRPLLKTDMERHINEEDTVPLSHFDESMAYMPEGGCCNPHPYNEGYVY
Chain of ELF1 (P32519 whole entry): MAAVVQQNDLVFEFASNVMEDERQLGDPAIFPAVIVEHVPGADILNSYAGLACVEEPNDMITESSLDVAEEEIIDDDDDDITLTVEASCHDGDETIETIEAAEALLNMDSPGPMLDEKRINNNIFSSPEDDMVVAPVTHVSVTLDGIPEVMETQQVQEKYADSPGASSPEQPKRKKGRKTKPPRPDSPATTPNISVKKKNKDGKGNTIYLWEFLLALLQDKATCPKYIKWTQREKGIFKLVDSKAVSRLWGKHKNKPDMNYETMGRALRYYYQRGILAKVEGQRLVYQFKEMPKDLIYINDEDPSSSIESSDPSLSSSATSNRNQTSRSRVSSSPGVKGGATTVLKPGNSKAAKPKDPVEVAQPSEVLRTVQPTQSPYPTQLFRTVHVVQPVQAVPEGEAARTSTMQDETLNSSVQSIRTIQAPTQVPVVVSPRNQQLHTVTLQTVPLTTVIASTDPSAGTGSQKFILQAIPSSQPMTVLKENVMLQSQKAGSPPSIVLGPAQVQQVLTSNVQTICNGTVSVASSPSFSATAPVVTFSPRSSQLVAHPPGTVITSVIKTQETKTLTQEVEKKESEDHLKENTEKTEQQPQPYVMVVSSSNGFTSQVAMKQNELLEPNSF
Chain of SPIB (Q01892 whole entry): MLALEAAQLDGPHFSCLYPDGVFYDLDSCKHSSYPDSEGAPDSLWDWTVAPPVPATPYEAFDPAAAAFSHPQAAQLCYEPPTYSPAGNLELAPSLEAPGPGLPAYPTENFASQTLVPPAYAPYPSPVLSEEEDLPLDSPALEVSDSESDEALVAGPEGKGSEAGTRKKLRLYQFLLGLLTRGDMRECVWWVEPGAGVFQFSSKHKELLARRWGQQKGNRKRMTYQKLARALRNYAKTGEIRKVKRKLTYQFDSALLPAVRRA
Chain of ELF4 (Q99607 whole entry): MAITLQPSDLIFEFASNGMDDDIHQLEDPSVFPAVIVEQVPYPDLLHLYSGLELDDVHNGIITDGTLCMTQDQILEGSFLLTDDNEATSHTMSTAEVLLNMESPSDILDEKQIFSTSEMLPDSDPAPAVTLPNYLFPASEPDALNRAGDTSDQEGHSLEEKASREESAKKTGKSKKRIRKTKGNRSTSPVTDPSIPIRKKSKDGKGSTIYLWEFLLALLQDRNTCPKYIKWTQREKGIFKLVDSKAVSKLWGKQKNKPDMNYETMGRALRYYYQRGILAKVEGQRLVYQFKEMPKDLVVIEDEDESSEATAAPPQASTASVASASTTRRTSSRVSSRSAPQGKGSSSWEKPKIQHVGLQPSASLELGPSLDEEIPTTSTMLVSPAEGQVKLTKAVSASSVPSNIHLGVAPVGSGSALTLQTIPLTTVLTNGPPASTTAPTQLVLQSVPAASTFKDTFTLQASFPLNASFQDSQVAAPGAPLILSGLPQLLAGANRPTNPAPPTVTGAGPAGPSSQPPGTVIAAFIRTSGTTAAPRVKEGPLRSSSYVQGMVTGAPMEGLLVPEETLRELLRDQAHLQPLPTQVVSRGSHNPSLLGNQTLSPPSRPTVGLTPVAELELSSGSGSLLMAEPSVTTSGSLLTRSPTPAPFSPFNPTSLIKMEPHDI
Chain of ETV6 (P41212 whole entry): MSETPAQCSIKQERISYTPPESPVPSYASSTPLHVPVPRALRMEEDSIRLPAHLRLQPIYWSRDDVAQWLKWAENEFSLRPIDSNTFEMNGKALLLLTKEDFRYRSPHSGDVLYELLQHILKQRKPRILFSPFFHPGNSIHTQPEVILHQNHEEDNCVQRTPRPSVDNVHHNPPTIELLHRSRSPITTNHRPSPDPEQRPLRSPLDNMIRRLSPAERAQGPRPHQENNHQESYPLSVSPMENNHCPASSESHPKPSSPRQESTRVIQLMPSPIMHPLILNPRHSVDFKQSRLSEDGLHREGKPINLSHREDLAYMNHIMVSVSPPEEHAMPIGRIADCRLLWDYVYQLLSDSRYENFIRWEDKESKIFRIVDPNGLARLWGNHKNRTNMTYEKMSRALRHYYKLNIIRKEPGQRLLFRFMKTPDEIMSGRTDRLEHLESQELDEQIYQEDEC

GAAGTC
binding signal (FLI1): 1.15 fold enrichment (6-mer frequency, TF over GST control) | binding signal (ELK1): 1.2 fold enrichment (6-mer frequency, TF over GST control) | binding signal (GABPA): 1.04 fold enrichment (6-mer frequency, TF over GST control) | binding signal (ERG): 1.33 fold enrichment (6-mer frequency, TF over GST control) | binding signal (ELF1): 1.1 fold enrichment (6-mer frequency, TF over GST control) | binding signal (EHF): 1.13 fold enrichment (6-mer frequency, TF over GST control) | binding signal (SPI1): 1.51 fold enrichment (6-mer frequency, TF over GST control) | binding signal (SPIB): 1.22 fold enrichment (6-mer frequency, TF over GST control) | binding signal (ELK3): 1.19 fold enrichment (6-mer frequency, TF over GST control) | binding signal (FEV): 1.22 fold enrichment (6-mer frequency, TF over GST control) | binding signal (ETV5): 1.17 fold enrichment (6-mer frequency, TF over GST control) | binding signal (SPIC): 1.23 fold enrichment (6-mer frequency, TF over GST control) | binding signal (ELF4): 1.08 fold enrichment (6-mer frequency, TF over GST control) | binding signal (ETV1): 1.22 fold enrichment (6-mer frequency, TF over GST control) | binding signal (ERF): 1.11 fold enrichment (6-mer frequency, TF over GST control) | binding signal (ETV3L): 1.14 fold enrichment (6-mer frequency, TF over GST control) | binding signal (ETS2): 1.19 fold enrichment (6-mer frequency, TF over GST control) | binding signal (SPDEF): 1.06 fold enrichment (6-mer frequency, TF over GST control) | binding signal (ETV3): 1.21 fold enrichment (6-mer frequency, TF over GST control) | binding signal (ETV6): 1.22 fold enrichment (6-mer frequency, TF over GST control)
